# High-throughput results: PubChem, The Scripps Research Institute Molecular Screening Center
# Only some compounds are listed: those with a hit (about 3.4% of all), similar ones and a draw of the others.
# FBW7 activator: activators of human E3 ligase FBW7 | 650,000 compounds, 0.13% hits | normalized activity (activation), % at 26.1 µM | AlphaScreen FBW7–phospho-cyclin E peptide binding, activator screen | Q969H0; in the data active = normalized activity above about 1.9%;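 also: purified mutant Fbw7 with reduced substrate affinity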
# Target sequence (Q969H0 whole entry, looked up): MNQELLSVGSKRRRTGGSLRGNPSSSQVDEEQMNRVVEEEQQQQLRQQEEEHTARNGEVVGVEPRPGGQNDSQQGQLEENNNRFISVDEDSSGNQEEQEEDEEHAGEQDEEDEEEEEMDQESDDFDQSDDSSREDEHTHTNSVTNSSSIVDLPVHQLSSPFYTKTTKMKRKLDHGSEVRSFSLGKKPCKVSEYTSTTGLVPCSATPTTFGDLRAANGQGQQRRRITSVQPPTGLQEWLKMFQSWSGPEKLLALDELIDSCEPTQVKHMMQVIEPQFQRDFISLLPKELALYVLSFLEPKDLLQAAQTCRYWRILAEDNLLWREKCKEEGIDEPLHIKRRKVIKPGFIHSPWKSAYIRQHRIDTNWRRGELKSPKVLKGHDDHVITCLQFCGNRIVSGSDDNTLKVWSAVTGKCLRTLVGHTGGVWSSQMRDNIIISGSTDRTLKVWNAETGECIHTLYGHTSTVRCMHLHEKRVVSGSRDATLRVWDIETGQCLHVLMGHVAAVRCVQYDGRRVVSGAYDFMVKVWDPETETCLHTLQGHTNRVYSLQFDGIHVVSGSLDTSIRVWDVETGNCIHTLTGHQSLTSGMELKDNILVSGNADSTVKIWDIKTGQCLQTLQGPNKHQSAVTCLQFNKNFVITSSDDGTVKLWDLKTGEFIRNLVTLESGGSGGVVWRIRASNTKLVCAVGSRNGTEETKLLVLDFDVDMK
# GPR151 ag: activators of human GPR151; activation, % at 11.2 µM; Q8TDV0; 650,000 compounds, 1% hits; PathHunter beta-arrestin GPR151 cells, luminescence; in the data active = activation above about 4.9%;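 also: 0% = median of compound wells and 100% = cells with positive control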
# MITF primary: blocks human microphthalmia-associated transcription factor | AlphaScreen MITF homodimerization, bead proximity signal | AID 1259374 | inhibition, % at 2.6 µM | 650,000 compounds, 0.91% hits | O75030; in the data active = inhibition above about 50%;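 also: 0% = vehicle wells with protein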
# TEAD-YAP block: TEAD-YAP interaction inhibition; inhibition, % at 9.12 µM; 640,000 compounds, 1.4% hits; HEK-TIYL cells, TEAD-Gal4/YAP UAS-luciferase luminescence; AID 1259422; in the data active = inhibition above about 32%;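 also: 0% = median of test compound wells and 100% = reference inhibitor wells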
# * marks the source's active call; other numbers are inactive results.
SMILES,FBW7 activator,GPR151 ag,MITF primary,TEAD-YAP block
Cc1ccc(CNC(=O)CNC(=S)N(Cc2ccccc2)Cc2cccs2)cc1,2.0*,0.1,8.7,7.0
O=C(Nc1ccc(Cc2ccncc2)cc1)c1ccc([N+](=O)[O-])cc1Cl,-0.1,-0.6,3.3,36.5*
Cc1cc(C)cc(N2C(=O)NC(=O)/C(=C\c3ccc(OCC(=O)O)c(Cl)c3)C2=O)c1,-0.1,2.5,0.2,12.4
CC(C)[C@@H](CO)Nc1ccc2ncc(-c3ccc(CO)cc3)n2n1,0.3,0.7,8.2,42.9*
COc1cccc(NC(=O)c2cnc(N3CCN(c4ccccc4OC)CC3)c3ccccc23)c1,0.0,0.1,5.0,20.0
Cc1ccc(-n2c(-c3ccccc3)c[n+]3c2CCCCC3)cc1,0.0,-0.7,13.0,58.8*
COc1ccc(-c2nc3ccc(C(=O)NCc4cccnc4)cc3nc2-c2ccc(OC)cc2)cc1,0.1,0.6,7.6,44.5*
CC(=O)Nc1ncc(Cc2ccc(Cl)cc2)s1,0.1,1.9,1.7,11.1
CCC(CO)Nc1ccc2ncc(-c3ccc(C)cc3)n2n1 (stereo not given),-0.5,-0.4,14.4,24.5
Cc1ccc(C(=O)Nc2nnc(-c3cc(C)n(C)n3)o2)cc1,0.1,-1.6,15.0,10.2
COc1ccc(S(=O)(=O)Nc2cccc([N+](=O)[O-])c2C)cc1OC,0.0,0.5,-1.9,-9.8
CC1=C(C#N)C(c2ccc(C)cc2)C2=C(CC(c3ccccc3)CC2=O)N1 (stereo not given),0.1,-0.8,1.8,32.3*
Nc1nonc1C(=O)N/N=C/c1cc(Cl)cc(Cl)c1O,-0.9,2.1,68.2*,9.4
COc1ccc(C(NC(C)=O)c2c(OC(C)=O)ccc3ccccc23)cc1 (stereo not given),0.8,-0.4,15.4,62.4*
O=C(Cc1ccccc1)Nc1cnn(-c2cccc(C(=O)NC3Cc4ccccc4C3)c2)c1,0.4,-1.9,23.8,-9.8
O=C(c1ccc(-c2cnc3[nH]c(=O)n(C4CCOCC4)c3n2)cc1)N1CCOCC1,0.4,-0.4,11.9,-1.4
NC(=O)c1ccsc1NC(=O)c1ccc2c(c1)CCCC2,-0.1,-9.7,6.0,58.3*
c1ccc(CN2CCC(N3CCN(C4CCCCC4)CC3)CC2)cc1,0.2,1.4,29.9,5.0
O=C(O)CCC(=O)N(C1CC1)C1CCN(CCc2ccccc2)CC1,0.1,-0.3,6.3,-0.3
Cc1cc(Nc2ccc(N3CCOCC3)cc2)nc(Nc2ccccc2)n1,-0.2,3.7,3.5,66.1*
Cc1nc2c(C)cccn2c1C(=O)NCc1ccc2c(c1)OCO2,0.1,-0.8,-10.7,33.5*
CC(C)[C@@H](CO)Nc1ccc2ncc(-c3ccsc3)n2n1,0.0,-0.3,0.1,32.5*
Cc1ccc2nc(-c3ccc(O)cc3)oc2c1,0.1,-6.0,1.9,97.5*
C=CCc1cc(OC)ccc1OCCCCN1CCOCC1,-0.2,-0.9,32.6,-1.5
Cc1cccc(Cc2cnc(NC(=O)CCc3ccc(C)o3)s2)c1,0.3,0.2,14.4,32.2*
SMILES,FBW7 activator,GPR151 ag,MITF primary,TEAD-YAP block
Cc1ccnc(NC(c2cccc(O)c2)c2ccc3ccc(C)nc3c2O)c1 (stereo not given),-0.1,-0.4,4.9,13.5
Cc1ccc(Cn2c(CN3CCC(C)CC3)nc3c2c(=O)n(C)c(=O)n3C)cc1,0.1,1.9,-0.8,-7.4
Cc1cccc(N(C)c2ccnc3c(-c4cccc(C(N)=O)c4)cnn23)c1,0.1,1.8,-10.2,33.9*
CCOC(=O)c1sc(NC(=O)c2cc([N+](=O)[O-])ccc2Sc2nnnn2C)cc1C,0.2,0.1,13.2,8.3
COc1ccc(Cl)cc1C(=O)Nc1nc2ccccc2[nH]1,-0.1,-9.9,0.0,66.0*
CN1/C(=C\C(C[N+](=O)[O-])c2ccc3c(c2)OCO3)C(C)(C)c2ccccc21 (stereo not given),-0.3,0.4,7.8,48.7*
Cc1[nH]c2c(C(=O)NCC3Cc4c(F)ccc(-c5ncccn5)c4O3)cccc2c1C (stereo not given),-0.1,2.3,9.1,32.5*
CCc1nn(CC(=O)C(C)(C)C)c(=O)c2cc3ccsc3n12,17.0*,-1.0,-4.4,2.4
O=C1c2ccccc2-c2onc3c(N4CCCCC4)cc(N4CCOCC4)c1c23,-0.6,0.4,61.7*,8.0
Cc1cc(NCCO)nc(Nc2ccc(-n3ccnc3)cc2)n1,0.0,-0.1,16.5,28.0
O=C(COc1ccc(Cl)cc1Cl)Nc1cccc(C(=O)O)c1,-0.1,-6.9,-13.6,97.2*
CC1=C(C(=O)OCc2ccc3c(c2)OCO3)C(c2ccc(F)cc2)NC(=O)N1 (stereo not given),-0.1,1.4,12.1,60.8*
O=S(=O)(NCc1cccs1)c1ccc(-c2ccc(S(=O)(=O)NCc3cccs3)cc2)cc1,0.1,0.2,-4.5,4.2
CCCNCC(O)COC(c1ccccc1)c1ccccc1 (stereo not given),-0.3,0.7,16.9,-0.9
